The text below walks through data of publication PMC4336329 (PLoS ONE, 2015).

The campaign covered roughly 310,000 compounds. About 14,000 (4.5%) showed an effect of 50% or more. Effects have a minus sign here. For the sample, strong results were picked, then their nearest neighbours and some compounds at random.
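Further: peak tail current of the secondary pulse compared with the same well before compound.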

The assay deals with human ether-à-go-go-related gene (hERG) potassium channel (human, UniProt Q12809). Description: primary screen, population patch clamp on CHO cells stably expressing hERG; higher = less effect of the substance.
Sequence of human ether-à-go-go-related gene (hERG) potassium channel (Q12809 whole entry, looked up): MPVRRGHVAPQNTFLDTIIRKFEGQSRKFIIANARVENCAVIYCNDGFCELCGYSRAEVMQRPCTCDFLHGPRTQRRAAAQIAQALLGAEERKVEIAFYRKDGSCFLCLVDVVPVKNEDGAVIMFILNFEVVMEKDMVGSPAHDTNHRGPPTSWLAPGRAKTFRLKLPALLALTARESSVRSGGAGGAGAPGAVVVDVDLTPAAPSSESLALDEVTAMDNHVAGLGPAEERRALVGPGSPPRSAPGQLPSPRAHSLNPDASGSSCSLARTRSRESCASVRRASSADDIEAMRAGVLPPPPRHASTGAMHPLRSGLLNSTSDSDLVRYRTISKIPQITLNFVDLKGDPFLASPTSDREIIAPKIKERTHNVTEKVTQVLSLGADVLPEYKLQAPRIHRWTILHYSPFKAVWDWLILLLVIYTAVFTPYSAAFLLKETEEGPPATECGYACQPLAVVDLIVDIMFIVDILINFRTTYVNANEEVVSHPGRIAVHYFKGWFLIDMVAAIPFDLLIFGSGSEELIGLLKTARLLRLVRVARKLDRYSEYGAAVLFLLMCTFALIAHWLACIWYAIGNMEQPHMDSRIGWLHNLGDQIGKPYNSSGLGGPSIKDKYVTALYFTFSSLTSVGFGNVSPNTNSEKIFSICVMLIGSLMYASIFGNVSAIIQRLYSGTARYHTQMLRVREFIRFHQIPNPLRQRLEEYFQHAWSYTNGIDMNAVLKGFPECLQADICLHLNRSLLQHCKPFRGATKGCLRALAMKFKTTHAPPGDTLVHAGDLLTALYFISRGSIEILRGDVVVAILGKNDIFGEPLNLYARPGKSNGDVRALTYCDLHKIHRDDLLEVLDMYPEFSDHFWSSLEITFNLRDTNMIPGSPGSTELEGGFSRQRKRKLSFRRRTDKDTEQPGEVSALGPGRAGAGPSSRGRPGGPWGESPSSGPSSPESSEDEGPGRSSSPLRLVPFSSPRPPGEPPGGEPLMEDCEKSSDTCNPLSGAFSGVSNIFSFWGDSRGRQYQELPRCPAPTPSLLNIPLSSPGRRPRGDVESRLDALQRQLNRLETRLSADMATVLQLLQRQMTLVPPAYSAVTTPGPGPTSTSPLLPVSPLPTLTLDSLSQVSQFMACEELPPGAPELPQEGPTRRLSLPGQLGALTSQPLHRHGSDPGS
Take `CCN(CC)CCN(C(=O)c1ccc(S(=O)(=O)N2CCCCC2)cc1)c1nc2cc3c(cc2s1)OCO3.Cl`: the “hERG current change (%, negative = inhibition) at 10uM” value is reported as -37.6%.

`CCN1CCN(CCCNC(=O)c2cc3c(s2)-c2ccccc2OC3)CC1`: the “hERG current change (%, negative = inhibition) at 10uM” value is reported as -66.7%.

As to `NC(=O)Cn1nnc(-c2ccc(CN3CCCCC3)cc2)n1`, the “hERG current change (%, negative = inhibition) at 10uM” value is listed as 21.6%.

With `O=C(Nc1c2c(nn1-c1ccc(F)cc1)CS(=O)C2)c1ccco1` (centres unmarked), the “hERG current change (%, negative = inhibition) at 10uM” value was found to be -21.4%.

`CCN(CC)S(=O)(=O)c1ccc2c(c1)nc(SCC(=O)NCC1CCCO1)n2CC` (centres unmarked): the “hERG current change (%, negative = inhibition) at 10uM” value turned out to be 3.12%.

Regarding `COC(=O)c1ccc(C)c(NC(=O)c2ccc(CN3CCc4ccccc4C3)cc2)c1`, the “hERG current change (%, negative = inhibition) at 10uM” value was 6.57%.

As to `CCOc1cc2sc(N3CCC(C(=O)NCCCN4CCCC4=O)CC3)nc2cc1Br`, the “hERG current change (%, negative = inhibition) at 10uM” value is listed as -60.5%.

Consider `CCC(C)N=C1Sc2nc3ccc(C)cc3cc2CN1CCOC` (centres unmarked), for which the “hERG current change (%, negative = inhibition) at 10uM” value is reported as -79%.

Consider `COP(=O)(OC)/C(C=O)=N/Nc1ccc([N+](=O)[O-])cc1`, for which the “hERG current change (%, negative = inhibition) at 10uM” value is -36.3%.

In the case of `Cc1ccc(-n2cccn2)c(CN2CCCC(CNC(=O)c3ccc(F)cc3)C2)c1` (centres unmarked), the “hERG current change (%, negative = inhibition) at 10uM” value is on record as -75.5%.

Consider `CC(C)(C)OC(=O)N1CCN(C(=O)c2[nH]cnc2C(=O)Nc2ccon2)CC1`, for which the “hERG current change (%, negative = inhibition) at 10uM” value is given as 9.6%.

With `O=C(Nc1ncccn1)c1ccc([N+](=O)[O-])cc1[N+](=O)[O-]`, the “hERG current change (%, negative = inhibition) at 10uM” value came out at -7.61%.

Regarding `CCc1nnc(NC(=O)CSc2ncc(-c3ccccc3)[nH]2)s1`, the “hERG current change (%, negative = inhibition) at 10uM” value was 2.52%.

In the case of `CSc1ccccc1NC(=O)CSCc1ccc(C)cc1`, the “hERG current change (%, negative = inhibition) at 10uM” value is on record as -7.79%.

In the case of `CCOc1ccc(CN2CCCC(CNC(=O)c3ccc(F)cc3)C2)cc1CO` (centres unmarked), the “hERG current change (%, negative = inhibition) at 10uM” value was -68.1%.

`COc1ccc(CN2CCN(S(=O)(=O)c3ccc(F)cc3)CC2)cc1OC.O=C(O)C(=O)O`: the “hERG current change (%, negative = inhibition) at 10uM” value is given as 7.33%.

On to `COC(=O)CCSc1cc(NCCOC(C)=O)c([N+](=O)[O-])c2nonc12`, for which the “hERG current change (%, negative = inhibition) at 10uM” value is listed as -25.6%.

For `Cc1ccc(NC(=O)c2sc3ncnc(N4CCN(c5ccccn5)CC4)c3c2C)c(C)c1`, the “hERG current change (%, negative = inhibition) at 10uM” value was determined as -48.4%.

As for `CCN(CC)CC#CCC(O)(c1ccccc1)C1CCCC1.Cl` (centres unmarked), the “hERG current change (%, negative = inhibition) at 10uM” value is listed as -11.7%.

`CC(Sc1nncn1C)C(=O)Nc1ccccc1-c1ccccc1` (centres unmarked): the “hERG current change (%, negative = inhibition) at 10uM” value is 8.27%.

Consider `O=C(CSc1ncnc2c1nnn2Cc1ccccc1F)NCC1CCCO1` (centres unmarked), for which the “hERG current change (%, negative = inhibition) at 10uM” value was determined as -2.7%.

On to `CC(C)c1nc2sc3c(c2c(=O)n1N)CC(C)(C)OC3`, for which the “hERG current change (%, negative = inhibition) at 10uM” value is 8.71%.

As for `O=C(COC(=O)c1cccc(Br)c1)Nc1cccc2c1C(=O)c1ccccc1C2=O`, the “hERG current change (%, negative = inhibition) at 10uM” value is recorded as 4.56%.

As to `CC(C)(C)c1ccc(OCC(O)CN2CCOCC2)cc1` (centres unmarked), the “hERG current change (%, negative = inhibition) at 10uM” value is reported as -3.19%.

Turning to `Cc1noc(C)c1COc1ccc(C(=O)OCc2nnc(-c3ccc(Cl)cc3)o2)cc1`, the “hERG current change (%, negative = inhibition) at 10uM” value was 10.1%.

In the case of `COc1ccccc1CN(C)C(=O)c1ccc(COc2ccccc2)cc1`, the “hERG current change (%, negative = inhibition) at 10uM” value turned out to be 6.77%.

Consider `Clc1ccc(SCCCCN2CCNCC2)cc1.O=C(O)C(=O)O`, for which the “hERG current change (%, negative = inhibition) at 10uM” value is recorded as -48.7%.

Consider `CCN1CCN(c2cc(C)c3cc(NC(=S)N(CC)CC)ccc3n2)CC1`, for which the “hERG current change (%, negative = inhibition) at 10uM” value is given as -43.9%.

Regarding `CCN(CC)c1ccc(CNCCc2ccc(F)cc2)cc1.Cl`, the “hERG current change (%, negative = inhibition) at 10uM” value is -58.8%.

Turning to `Cc1ccc(S(=O)(=O)N2CCC(C(=O)NCCc3ccccc3)CC2)cc1`, the “hERG current change (%, negative = inhibition) at 10uM” value was -0.42%.

Regarding `COCCCNCC(=O)Nc1ccc(OC(F)(F)F)cc1.Cl`, the “hERG current change (%, negative = inhibition) at 10uM” value was -30%.

Regarding `CCOc1ccc(C(=O)CCC(=O)Nc2cc(C)ccn2)cc1`, the “hERG current change (%, negative = inhibition) at 10uM” value was determined as 11.8%.

Take `Cn1cc(-c2ccccc2C(N)=O)c(=O)c2ccccc21`: the “hERG current change (%, negative = inhibition) at 10uM” value is given as 5.37%.

As for `C=CCn1c(SCC(=O)OCC)nc2cc(C(=O)NCc3ccco3)ccc2c1=O`, the “hERG current change (%, negative = inhibition) at 10uM” value is recorded as -17.6%.

In the case of `COc1ccc(CCNc2ccc(C(CC(N)=O)NC(=O)Cc3ccc(Br)cc3)cc2[N+](=O)[O-])cc1` (centres unmarked), the “hERG current change (%, negative = inhibition) at 10uM” value was 4.07%.

Turning to `O=C(/C=C/c1ccccc1)C1C(=O)c2ccccc2C1=O`, the “hERG current change (%, negative = inhibition) at 10uM” value is recorded as -0.201%.

For the compound `COc1ccc(-n2nc(C(=O)NCC(=O)NCc3ccco3)c3ccccc3c2=O)c(OC)c1`, the “hERG current change (%, negative = inhibition) at 10uM” value is 11.3%.

Regarding `CCOc1ccc(NC(=O)CN2CCN(CC(=O)Nc3ccc(C(=O)OC)cc3)CC2)cc1`, the “hERG current change (%, negative = inhibition) at 10uM” value was -66.2%.

Take `Cc1ccc2[nH]c3c(N4CCN(Cc5ccccc5)CC4)ncnc3c2c1`: the “hERG current change (%, negative = inhibition) at 10uM” value is -72.3%.

Take `Cc1ccc(-c2nc3cnccn3c2Nc2ccc3c(c2)OCO3)o1`: the “hERG current change (%, negative = inhibition) at 10uM” value is recorded as -52.7%.

Regarding `Cc1ccc(S(=O)(=O)N2CCOCC2)cc1NC(=O)Cn1ccsc1=N.Cl`, the “hERG current change (%, negative = inhibition) at 10uM” value is -5.64%.

`Cc1cc(C(F)(F)F)n2ncc(-c3cccc(Br)c3)c2n1`: the “hERG current change (%, negative = inhibition) at 10uM” value is listed as 22.6%.

In the case of `COc1ccc(-c2c[n+](CC(=O)N3c4ccccc4Sc4ccccc43)c3n2CCC3)cc1.[Cl-]`, the “hERG current change (%, negative = inhibition) at 10uM” value came out at -38.2%.

With `COc1cc2c(cc1OC)CN(C(=O)/C=C/c1ccc(F)cc1)CC2`, the “hERG current change (%, negative = inhibition) at 10uM” value is -22.2%.

For the compound `CC(=O)c1ccccc1OCc1ccc(S(=O)(=O)Cc2ccccc2)cc1`, the “hERG current change (%, negative = inhibition) at 10uM” value stood at -26.6%.

Turning to `N#Cc1ccc(-c2ccc(F)cc2)nc1SCC(=O)Nc1sc2c(c1C#N)CCC2`, the “hERG current change (%, negative = inhibition) at 10uM” value is 4.57%.

Take `Cc1ccc(C)c(S(=O)(=O)N2CCCC2CNC(=O)C(=O)NCc2ccco2)c1` (centres unmarked): the “hERG current change (%, negative = inhibition) at 10uM” value was -54.2%.
